Screening results from PubChem.
Shown are actives, neighbours in structure and some others; about 12% of the full set was active somewhere.
SARS PLP yeast: SARS-CoV PLP inhibition in yeast; S. cerevisiae expressing SARS-CoV PLpro, growth rescue; Potency, µM (highest dose often 32.9 µM), inactives show at the top dose activity, positive = growth rescue, usual class: activators; actives 0.19% (n = 330,000); calls by dose curve; note: 0% is about no effect; nearly all actives have a fitted effect of over 55% in size
Pf growth 48h: inhibits P. falciparum growth in the first generation, 48 h. AID 504832. P. falciparum luciferase growth in erythrocytes, 48 h. Potency, µM (doses to about 28.7 µM), for inactives: top-dose activity change, negative = inhibition, usual class: inhibitors. actives 5.9% (n = 310,000); note: % is set by controls: 0 for no effect and ±100 for the full control effect
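Growth was read as firefly luciferase luminescence after a 48 h, 37 C, 5% CO2 exposure of compounds to reporter-bearing P. falciparum cultures (0.1% parasitemia, 2% hematocrit final) in Albumax-supplemented RPMI 1640.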
Pf growth 96h: P. falciparum growth inhibition at 96 hours | AID 504834 | actives 6.9% (n = 320,000) | Potency, µM (top dose mostly 28.7 µM), inactives show top-dose activity change, negative = inhibition, most hits filed as inhibitors | P. falciparum luciferase reporter growth, 96 h; note: % is set by controls: 0 for no effect and ±100 for the full control effect
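P. falciparum expressing integrated firefly luciferase, in erythrocytes at 2% hematocrit, 0.05% parasitemia, incubated with compounds 96 h at 37 C, 5% CO2. Growth inhibition read as loss of luminescence; two-generation exposure targets delayed-death apicoplast inhibitors.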
Sm TGR inh: S. mansoni TGR enzyme inhibition; Q962Y6; purified TGR, DTNB reduction, TNB absorbance 405 nm; Potency, µM (top dose mostly 114 µM), for inactives: at the highest dose activity change, negative = inhibition, usual class: inhibitors; actives 3% (n = 360,000); AID 485364; note: % is set by controls: 0 for no effect and ±100 for the full control effect; nearly all actives have a fitted effect of over 60% in size
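Kinetic colorimetric format: TGR-catalysed, NADPH-driven DTNB reduction monitored via TNB absorbance. Enzyme dispensed at 20 nM; compound exposure 15 min at room temperature before reaction start.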
Starred values were filed as active, the others as inactive; i = inactive; ? = inconclusive; . = not tested or not shown; [ ] = remark or other dose. Unless noted, calls come from the whole dose curve; as a rule, active = well fitted curve in the direction sought with a large enough effect; inconclusive = small, poorly fitted or top-dose-only effect, or another doubt; inactive = no such curve, though single readings can be large; an effect the other way counts as inactive or inconclusive. Potency is the fitted concentration of half-maximal effect.

SMILES	SARS PLP yeast	Pf growth 48h	Pf growth 96h	Sm TGR inh
Cc1nc([N+](=O)[O-])c(Br)n1CC(=O)c1ccc(F)cc1	-8%	?	?	3.2µM*
COc1ccc(-n2ccnc(NCc3ccc(C)cc3)c2=O)cc1OC	.	.	.	6%
C=CCNC(=S)Nc1ccc(Cl)cc1	15%	0%	30%	-13%
O=C(CSc1nnc(NC(=O)c2c(F)cccc2Cl)s1)Nc1ccccc1F	5%	14%	-1%	6%
O=C(NCc1ccccc1Cl)C1CCCN(C(=O)c2cnn(-c3ccccc3)c2-n2cccc2)C1 (stereo not drawn)	.	.	.	-10%
CCCNC(=O)C(Cc1ccccc1)NC(=O)c1ccccn1 (stereo not drawn)	0%	35%	9%	-8%
CCOc1ccc(S(=O)(=O)N2CCN(c3ccccc3)CC2)cc1C(N)=O	.	.	.	17%
O=C(Nc1ccc(OC(F)(F)F)cc1)C(NS(=O)(=O)c1cccc2nsnc12)c1ccccc1 (stereo not drawn)	.	.	.	10%
Cc1ccc(C(=O)c2oc3ccccc3c2NC(=O)c2cc(-c3ccccc3)on2)cc1F	.	.	.	-6%
CCS(=O)(=O)Nc1cc(-c2cn3ccc(C)cc3n2)ccc1C	.	.	.	-1%
COc1ccccc1NS(=O)(=O)c1cccc(C(=O)N/N=C/c2c(C)nn(-c3ccccc3)c2N2CCCC2)c1	5%	?	?	7%
COc1ccc(OCC(=O)NCC2(N3CCN(C)CC3)CCCCC2)cc1	.	.	.	-1%
CC1Cc2ccccc2N1CC(=O)Nc1ccc2c(c1)OCCCO2 (stereo not drawn)	6%	?	12µM*	-11%
CC(=O)N1N=C(c2c(O)n(C)c(=O)n(C)c2=O)CC1c1ccccc1 (stereo not drawn)	1%	3.7µM*	2.6µM*	6%
CCOc1ccc(NC(=O)N(Cc2c[nH]c3ccccc23)C2CCCCCC2)cc1	.	.	.	-4%
Cc1nc(C)n(CCNS(=O)(=O)c2ccc(C)c(C)c2)n1	0%	0%	?	-10%
CCC[C@@H](CNC)NC[C@H](Cc1ccccc1)NCCCCc1ccccc1	-11%	?	1.7µM*	-2%
COc1cc(/C=N/NP(=S)(c2ccccc2)c2ccccc2)ccc1O	-7%	.	?	-9%
CCCCN(CC)CCCNC(=O)c1cn(-c2ccc(OC)cc2)c(=O)c2ccccc12	0%	-9%	7.4µM*	0%
CC(=O)N1CCN(c2ccccc2NC(=O)COc2ccc(Cl)cc2Cl)CC1	-5%	10µM*	.	-15%
CCN(Cc1ccccc1)C(=O)Cn1c(=O)n(-c2ccc(Cl)cc2)c(=O)c2c(C)c(C(=O)N(C)C)sc21	.	.	.	0%
Cc1cc(NC(=O)c2cc(-c3cccnc3)nc3c(C)c(C)ccc23)no1	-24%	2.9µM*	13%	-2%
CCOC(=O)c1c(C)[nH]c(C)c1S(=O)(=O)N1CCC(C(=O)NCc2ccc(N(C)C)cc2)CC1	.	.	.	0%
CCCc1c(C(=O)NNc2ccccc2OC)cnn1-c1ccccc1	-1%	?	9.3µM*	-33%
CCOc1ccc(-c2nc(CSCC(=O)NCc3ccc(Cl)cc3)c(C)o2)cc1	.	.	.	-18%
SMILES	SARS PLP yeast	Pf growth 48h	Pf growth 96h	Sm TGR inh
C/C(=N\Nc1nccnc1Cl)c1ccc(F)cc1	0%	0%	-12%	52%
S=C(NCc1ccc(Cl)cc1)NC1CCN(Cc2ccccc2)CC1	5%	-13%	23%	-8%
COc1cc(C(=O)N2CCCN(c3nc4cc(C)ccc4cc3C#N)CC2)cc(OC)c1OC	4%	8.3µM*	.	-1%
CN(C(=O)C1CCN(S(=O)(=O)c2cccc3nonc23)CC1)C1CCCCC1	1%	-8%	?	5%
Cc1ccc(CC(NC(=O)C2CCCCC2)C(=O)O)cc1 (stereo not drawn)	18%	.	.	.
COc1ccc(NC(=O)CN(C)C(=O)c2cc(-c3ccc(OC)cc3)nc3ccccc23)cc1	-1%	9.3µM*	?	-7%
O=C(COC(=O)COc1ccccc1[N+](=O)[O-])NC1CCCCC1	2%[6.58 µM]	-1%	19%	7%
COc1ccc(C(C)(C)C)cc1NC(=O)c1cc(S(=O)(=O)N(C)C)ccc1N1CCCC1	5%	13µM*	9.3µM*	-4%
O=C(c1ccc(F)cc1)n1nc(-c2ccccc2)nc1NCc1ccco1	.	.	.	3%
CCN(CC)CCOC(=O)C(C)(c1ccccc1)c1ccccc1	.	?	11µM*	.
Cc1ccc(C(C(=O)NC2CCCC2)N(C(=O)CCC(=O)Nc2cc(C)on2)c2ccccc2)cc1 (stereo not drawn)	-12%	-13%	-2%	-16%
CCC(=O)N1CCN(c2ccccc2NC(=O)COc2cc(C)ccc2C(C)C)CC1	-17%	3.3µM*	.	-1%
COc1ccc(N2CSC3=C(C#N)C(c4cccs4)CC(=O)N3C2)cc1 (stereo not drawn)	5%	-27%	-1%	22µM*
Cc1cc(C)c2c(c1)-c1c(ssc1=S)C(C)(C)N2C(=O)CSc1nncn1C	6%	4.7µM*	?	-1%
COc1ccccc1C1C2C(=O)N(c3ccccc3)C(=O)C2ON1c1ccccc1 (stereo not drawn)	-6%	1%	8.3µM*	-2%
COc1cccc(CN(C)C(=O)c2cccc(OCc3ccccc3)c2)c1	-34%	11%	33%	-7%
O=C(CN1CCN(c2ccccc2O)CC1)Nc1ccccc1C(=O)NCCc1ccccc1	0%	-84%	0%	-3%
CC(CN1CCCCC1)C(=O)NNC(=O)C12CC3CC(CC(C3)C1)C2 (stereo not drawn)	2%	30%	12µM*	3%
Clc1ccc(C2[C@H]3CN(Cc4ccc(-c5ccccc5)cc4)[C@H](c4ccccc4)C34CC2(c2ccccc2)C4)cn1 (stereo partly drawn)	-2%	?	-24%	?
COc1ccccc1NC(=O)CN1CCN(CC(=O)Nc2ccc(F)cc2F)CC1	0%	28%	4.1µM*	-3%
Cc1ccc(C)c(S(=O)(=O)N2CCCOC2CNC(=O)C(=O)NCCc2ccco2)c1 (stereo not drawn)	-4%	-5%	13µM*	-16%
Cc1cc(S(=O)(=O)N2CCC3(CC2)OCCN3S(=O)(=O)c2cccs2)ccc1F	3%	-26%	?	0%
COCCn1c(=N)c(C(=O)NCCc2ccc(OC)cc2)cc2c(=O)n3cccc(C)c3nc21	-6%	2.1µM*	2.9µM*	-12%
O=C(CS(=O)(=O)c1ccccc1)N1CCCCC1	-3%	10%	2.6µM*	-9%
Cc1ccc(S(=O)(=O)N2CCN(C3CCN(Cc4ccccc4)CC3)CC2)cc1	3%	6%	-8%[5.75 µM]	7%
NS(=O)(=O)c1ccc(NC(=S)NCc2ccccc2Cl)cc1	-2%	9%	?	?
CC(C)CCNC(=O)C12CN(Cc3ccccc3)CC1C(c1cccc([N+](=O)[O-])c1)=NO2 (stereo not drawn)	-2%	?	?	-15%
O=C(Nc1ccccc1F)c1ccc(O)c2ncccc12	2%	4.1µM*	1.5µM*	-3%
